# In the library only some 11% were active in any assay of this set; here they are far more common.
# JMJD2A Tudor = JMJD2A Tudor domain (human) inhibition | Potency, µM (series often up to 114 µM), inactives show at the top dose activity change, negative = inhibition, hits mostly inhibitors | O75164 | AlphaScreen JMJD2A-Tudor / H3K4me3 peptide binding | actives 4.4% (n = 390,000); further: on the % scale 0 is the no-effect control and ±100 the full control effect; nearly all actives have a fitted effect of over 50% in size
# L3MBTL1 inh = blocks human L3MBTL1. Q9Y468. actives 0.66% (n = 230,000). AlphaScreen L3MBTL1–H3K9me1 peptide binding. Potency, µM (series often up to 57.1 µM), inactives show at the highest dose activity, negative = inhibition, hits mostly inhibitors; further: on the % scale 0 is the no-effect control and ±100 the full control effect; nearly all actives have a fitted effect of over 60% in size
#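 Read-out is AlphaScreen signal from streptavidin donor and nickel chelate acceptor beads (10 ug/mL final each) bridging L3MBTL1 (50 nM) and biotinylated K9-monomethylated H3(1-15) peptide (75 nM), after 30 min compound exposure at room temperature.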
# G9a block = G9a (human) methyltransferase inhibition; actives 8.8% (n = 350,000); AID 504332; G9a H3K9 monomethylation, AlphaScreen, 2 h; Q96KQ7; Potency, µM (highest dose often 102 µM), for the others: top-dose activity, negative = inhibition, usual class: inhibitors; further: on the % scale 0 is the no-effect control and ±100 the full control effect; nearly all actives have a fitted effect of over 75% in size
# Target sequence (Q96KQ7 913-1193 limits assumed): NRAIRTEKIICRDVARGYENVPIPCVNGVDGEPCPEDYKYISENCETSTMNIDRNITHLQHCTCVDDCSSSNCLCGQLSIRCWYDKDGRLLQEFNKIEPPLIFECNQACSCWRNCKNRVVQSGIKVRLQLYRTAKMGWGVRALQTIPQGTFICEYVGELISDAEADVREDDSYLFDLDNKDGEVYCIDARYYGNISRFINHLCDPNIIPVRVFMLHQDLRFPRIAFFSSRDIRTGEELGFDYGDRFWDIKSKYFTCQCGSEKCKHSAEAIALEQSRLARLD
#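 Readings reflect AlphaScreen signal from monomethyl-H3K9 antibody detection. HMT at 20 nM; substrate b-H3K9 500 nM; cofactor SAM 20 uM; 2 h RT reaction; compounds tested as titrations in qHTS with 15 min preincubation.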
# BAZ2B block = blocks human BAZ2B; Q9UIF8; AlphaScreen BAZ2B-H3K14Ac peptide displacement; Potency, µM (top dose mostly 114 µM), without a hit: at the highest dose activity change, negative = inhibition, most hits filed as inhibitors; actives 4.4% (n = 360,000); AID 504333; further: on the % scale 0 is the no-effect control and ±100 the full control effect; nearly all actives have a fitted effect of over 60% in size
#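 AlphaScreen displacement of biotin-H3(5-23)K14Ac peptide (50 nM final) from BAZ2B (50 nM final) in PBS pH 7.4, 0.01% Tween-20; complex preformed 30 min RT, then compounds (top 110 uM) 30 min RT, beads 20 min dark.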
# HP1b chromo inh = HP1-beta chromodomain-methylated histone interaction inhibition; AID 540317; actives 0.56% (n = 390,000); Potency, µM (titrated, usually from 114 µM), inactives show top-dose activity change, negative = inhibition, hits mostly inhibitors; AlphaScreen HP1-beta / biotin-H3K9me3 peptide binding; P83916; further: nearly all actives have a fitted effect of over 70% in size
# Target sequence (P83916 whole entry, looked up): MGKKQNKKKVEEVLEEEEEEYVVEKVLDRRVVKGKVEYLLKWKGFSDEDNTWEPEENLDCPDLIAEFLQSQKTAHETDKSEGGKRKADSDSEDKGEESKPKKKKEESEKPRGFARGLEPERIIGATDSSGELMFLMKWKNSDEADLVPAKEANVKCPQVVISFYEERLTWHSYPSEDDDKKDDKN
#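 AlphaScreen: HP1-beta (50 nM) preformed 30 min with biotin-H3(1-18)K9me3 peptide (50 nM) in PBS pH 7.4, 0.01% Tween-20. Compound added for 30 min at RT, then streptavidin donor/nickel chelate acceptor beads (10 ug/mL) for 30 min.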
# * = called active by the depositor; ? = inconclusive; / = no result given; ! = not active in a repeat; [ ] = another dose, or the depositor's remark. The call rests on the fitted dose curve; in most records, active means well fitted inhibition curve with a large enough effect; inconclusive means small, poorly fitted or top-dose-only effect; inactive means no such curve, though single readings can be large or run the other way. Potency means the concentration at half of the fitted maximal effect.
SMILES,JMJD2A Tudor,L3MBTL1 inh,G9a block,BAZ2B block,HP1b chromo inh
CCOC(=O)C1=C(Cc2ccc(F)cc2)C(=O)c2ccccc2C1=O,20µM*,/,8.91µM*,39.8µM*,?
Fc1ccc(C(OCCCc2cnc[nH]2)c2ccc(F)cc2)cc1,/,/,44.7µM*!,/,/
CC1=NOC(=O)/C1=C\c1ccc(-c2ccccc2Br)o1,20µM*,/,7.08µM*,25.1µM*,?
OCc1ccccc1SSc1ccccc1CO,14.1µM*,/,/,/,?
COc1cccc(CNC(=O)CCn2nc(C)c3c(C)n(-c4ccccc4)nc3c2=O)c1,-10.0%,/,-13.8%[59 µM],-13.3%,24.7%
CCc1cc2c(=O)n3c(nc2s1)-c1[nH]c2ccc(OC)cc2c1CC3,22.4µM*,2.6%,?,7.7%,21.3%
CC(C)c1ccc(NC2CCCN(C(=O)c3cccnc3)C2)cc1 (centres undefined),-26.9%,/,79.4µM*,-23.4%,16.5%
COc1ccc2c(c1)c(N1CCCC1=O)c(C(=O)Nc1cc(C)c(Cl)cc1OC)n2C,-15.9%,/,-36.5%[59 µM],?,-0.7%
CCCC(=O)Nc1ccc(Cl)c(NC(=S)NC(=O)c2ccco2)c1,-21.2%,7.3%,50.1µM*,-3.6%,26.4%
COc1ccc(C2(c3ccc(OC)cc3)NC(=O)N(CC(=O)Nc3ccccc3C)C2=O)cc1,-29.5%,/,/,-1.4%,15.7%
CCOc1cc(C(c2c(C)[nH]n(-c3ccccc3)c2=O)c2c(C)[nH]n(-c3ccccc3)c2=O)ccc1O,50.1µM*,/,?,11.2µM*,?
CC(=O)N1CCCc2cc(S(=O)(=O)N(C)CC(=O)Nc3cccc(Cl)c3C)ccc21,-15.5%,/,7.5%[59 µM],2.2%,12.3%[57 µM]
Cc1nnc(Nc2ccc(O)cc2)[nH]c1=O,-10.6%,?,50.1µM*,-25.6%,3.7%
O=C(CNC(=O)C1CCCCC1)OCc1ccccc1,10.8%[57.1 µM],/,/,/,11.1%[57 µM]
O=[N+]([O-])c1ccc(O)c(C=Nc2ccc3oc(Cc4ccc(Cl)cc4)nc3c2)c1,/,-20.8%,28.2µM*,?,/
O=C(O)CCN1CCc2ccccc2C1c1ccncc1 (centres undefined),-6.0%,/,50.1µM*,-24.6%,46.3%
COc1ccc(N2CCN(C(=O)c3ccc(NS(=O)(=O)c4ccccc4)cc3)CC2)cc1,-31.3%,15.8%,20µM*,57.1%,?
Brc1ccc2nc(-c3cccs3)c(NCC3CCCO3)n2c1 (centres undefined),-24.3%,-24.8%,/,50.1µM*,18.2%
Cc1csc(CNc2ncnc3ccc(-c4ccc5c(ccn5C)c4)cc23)c1,/,-12.6%,-12.4%[12.7 µM],-36.3%,/
CCOc1ccccc1NC(=O)Cn1cc(C(=O)c2ccc(Cl)cc2)c(=O)c2ccc(C)nc21,-25.2%,/,-24.3%[59 µM],4.9%[57.1 µM],-6.9%
COc1ccccc1CNC(=O)c1cc(S(=O)(=O)N2CCCCCC2)cn1C,-22.0%,/,-0.1%[59 µM],-15.9%,26.6%[57 µM]
O=C(COC(=O)c1ccc2c(c1[N+](=O)[O-])C(=O)c1ccccc1C2=O)NC1CC1,-16.0%,-4.8%,35.5µM*,-10.3%,36.7%
CCOC(=O)c1c2n(c3ccc(O)cc13)CCC2,-17.8%[11.4 µM],-13.1%,-6.2%[59 µM],5.2%,64.1%
CS(=O)(=O)c1ccc(C(=O)OCC(=O)N2CCc3ccccc32)cc1[N+](=O)[O-],-30.5%,/,/,/,13.8%
C#CCN1C(=O)S/C(=C\c2ccc(-c3ccc(C(=O)O)cc3C)o2)C1=O,89.1µM*,5.01µM*,?,50.1µM*,-27.3%
SMILES,JMJD2A Tudor,L3MBTL1 inh,G9a block,BAZ2B block,HP1b chromo inh
N#Cc1ccc(COC(=O)CCc2c[nH]c3ccccc23)cc1,-12.9%,/,57.3%,0.0%,20.4%
O=C(O)CCN1CCc2ccccc21,-14.2%,?,?,?,2.4%
Nn1c(SCCOc2ccc(Cl)cc2)nnc1-c1cccnc1,-26.3%,1.6%,?,-4.1%,3.2%
CC(C)(C)OC(=O)N1CCC(c2c(C(=O)N3CCN(C(=O)c4ccco4)CC3)cnn2-c2ccccc2)CC1,5.2%,/,-0.4%[59 µM],15.0%[57.1 µM],26.9%
COc1ccccc1OCC(=O)N(Cc1ccco1)Cc1ccccc1F,?,/,-6.6%[59 µM],-30.1%,-8.3%
O=C(Nc1ccc(F)cc1)C1CCN(c2nc3ccccc3n3cccc23)CC1,?,/,?,?,-11.1%
Cc1ccc2[nH]c3c(=O)n(Cc4ccncc4)cnc3c2c1,-10.5%,/,-4.8%,50.1µM*,32.4%
COc1cc(NC(=O)Cn2c(=O)n(Cc3ccccc3Cl)c(=O)c3cc(OC)c(OC)cc32)cc(OC)c1,-13.7%,/,5.5%[59 µM],2.6%,7.1%
NC(=S)N/N=C/c1ccc(-c2ccc([N+](=O)[O-])cc2)o1,-13.0%,-7.9%,22.4µM*,-29.3%,31.7%
O=C(CN1C(=O)C2C3c4ccccc4C(c4ccccc43)C2C1=O)Nc1ccccc1C(=O)O (centres undefined),-11.9%,35.6%,0.0%[59 µM],4.1%,25.3%
COc1ccc(CN(C(=O)c2ccc(-c3ccccc3)[nH]2)C(C(=O)NCC2CCCO2)c2ccc(C)o2)cc1 (centres undefined),?,-16.5%,-10.7%[0.501 µM],44.7µM*,-17.6%
O=C(O)C/C=C(\NC(=O)OCc1ccccc1)C(=O)OCc1ccccc1,17.9%,/,50.1µM*,/,71.7%
C#CCOCCOCCOCCNc1nc(N2CCN(C(=O)Cn3cc(CCCN=C(N)N)nn3)CC2)nc(N2CCN(C(=O)[C@H]([C@@H](C)CC)n3cc(CCCN=C(N)N)nn3)CC2)n1,/,-0.6%,22.4µM*,?,/
CCOc1ccc(C2/C(=C(\O)c3ccc4c(c3)OCCO4)C(=O)C(=O)N2CCN2CCOCC2)cc1OC (centres undefined),-6.2%,/,44.7µM*,-32.6%,17.5%
Nc1ccc(O)c2c(=O)cc(-c3ccccc3Cl)oc12,-19.7%,-9.1%,15.8µM*!,-5.8%,25.5%
O=C(N/N=C/c1ccccc1Cl)c1ccncc1,-7.8%,8.8%,/,8.3%,23.2%
O=C(c1ccc2c(c1)OCO2)C1CCCN(Cc2c(F)ccc(F)c2F)C1 (centres undefined),-27.8%,/,?,-3.0%,26.2%
COc1ccc2[nH]c(=O)c(-c3nnn(-c4ccc(Cl)nc4)n3)cc2c1,50.1µM*,/,/,/,3.8%
COc1ccc(-c2nc3cnc(Oc4cccc(Cl)c4)nc3n(C[C@H]3CCCO3)c2=O)cc1,/,/,0.6%[0.501 µM],/,/
CC(C)CC(=O)OCc1cc(=O)n2nc(C3CCCCC3)sc2n1,-10.7%,/,14.3%[59 µM],-0.9%,30.0%
O=C(CN1C(=O)S/C(=C\c2ccc(O)c([N+](=O)[O-])c2)C1=O)Nc1ccc(N2CCOCC2)cc1,56.2µM*,/,-3.5%[0.501 µM],44.7µM*,?
COc1ccc(C2NC(=O)C(C#N)=C(S)N2c2cccc(C)c2)cc1OC (centres undefined),-18.2%[57.1 µM],5.0%,39.8µM*,-35.4%,23.1%
CCc1ccc(NC(=O)c2sc3nc(C)cc(C)c3c2NC(=O)c2ccccc2OC)cc1,-7.8%,/,-3.0%[59 µM],-16.9%,48.9%
CCn1c(SCC(=O)c2ccc(C)cc2)nnc1-c1ccoc1C,-15.1%,4.5%,50.1µM*,9.7%,33.5%

# Screens (PubChem)
